Calls of active or inactive are those of the source. Calls come from the whole dose curve; as a rule, active = well fitted curve in the direction sought with a large enough effect; inconclusive = small, poorly fitted or top-dose-only effect, or another doubt; inactive = no such curve, though single readings can be large or run the other way.
Target: Hexokinase-4 (Homo sapiens) + Glucokinase regulatory protein (Homo sapiens) (UniProt P35557+Q14397)
Assay: qHTS assay for inhibitors of recombinant human GCK-GKRP interaction: HTRF assay (AID 743207);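 note: 0% = DMSO with GCK present and -100% = DMSO wells lacking GCK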
Conditions: recombinant GCK-GKRP HTRF binding, 60 min, with sorbitol-6-phosphate; series mostly up to 57.5 µM; activity change, negative = inhibition: at the top concentration
Source text: Glucokinase (GCK) is a glucose sensor in hepatocytes and pancreatic beta-cells. Hepatic GCK is regulated by glucokinase regulatory protein (GKRP), which is predominantly localized to the liver. GKRP binds to GCK inhibiting its activity in the fasting state while in the presence of glucose the GKRP is displaced. There is an additional layer of regulation by fructose 1-phosphate and fructose 6-phosphate, which inhibit and enhance the GCK-GKRP interaction, respectively. GCK plays a role in glucose homeostasis and there is an interest in the development of strategies to activate GCK to lower blood glucose levels in type 2 diabetes. To date the majority of effort has focused on direct activation of GCK and the assays developed herein look to activate GCK by inhibiting its binding to GKRP. A compound that inhibits the interaction of GCK with GKRP could be important for the treatment of diabetes and can also be used as a tool compound to further elucidate GCK-GKRP biology. To that end, we have developed an HTS biochemical assay using HTRF technology for to interrogate the GCK-GKRP interaction. This assay was screened against a small compound library to look for modulators of activity.
3 uL of 5 nM GST-GCK and 5 nM FLAG-GKRP proteins with 2 uM S6P (columns 1-2, 4-48; Millipore, Billerica, MA) are dispensed into Greiner, white solid-bottom 1536-well assay plates; columns 3 receive buffer without GCK as a control for maximum inhibition. Buffer contains 2 mM MgCl2, 25 mM KCl, 25 mM Hepes, 1 mM DTT, 0.1% Tween 20 and 0.025% BSA and the pH was adjusted to 7.1. Compounds (23 nL) are then transferred via Kalypsys pin tool equipped with 1536-pin array (10 nL slotted pins, V&P Scientific, San Diego, CA). The library compounds are in columns 5-48 and columns 1-4 serve as controls with DMSO in columns 1 and 3 and 26 mM 1:1.5 fold serial of gluckokinase activator (GKA-EMD) in column 2 and 26 mM of the glucokinase activator (GKA-EMD) in column 4. Following addition of compound, 1 uL of detection antibodies (anti-Flag XL 665 and anti-GST K in reconstitution buffer from Cisbio, Bedford, MA; 0.7 ng/well and 0.0945 ng/well, respectively) is added, and the mixture is allowed to equilibrate for 60 minutes at room temperature. Data are normalized to DMSO-treated control columns with (maximum signal) and without (minimum signal) enzyme. Plates were read on an Envision plate reader (PerkinElmer, Shelton, CT, USA) with excitation at 320 nm and dual-wavelength detection at the Fret donor wavelength (615 nm) and the FRET acceptor wavelength (665 nm).

Chain of Hexokinase-4 (Homo sapiens) + Glucokinase regulatory protein (Homo sapiens) (P35557 whole entry, looked up): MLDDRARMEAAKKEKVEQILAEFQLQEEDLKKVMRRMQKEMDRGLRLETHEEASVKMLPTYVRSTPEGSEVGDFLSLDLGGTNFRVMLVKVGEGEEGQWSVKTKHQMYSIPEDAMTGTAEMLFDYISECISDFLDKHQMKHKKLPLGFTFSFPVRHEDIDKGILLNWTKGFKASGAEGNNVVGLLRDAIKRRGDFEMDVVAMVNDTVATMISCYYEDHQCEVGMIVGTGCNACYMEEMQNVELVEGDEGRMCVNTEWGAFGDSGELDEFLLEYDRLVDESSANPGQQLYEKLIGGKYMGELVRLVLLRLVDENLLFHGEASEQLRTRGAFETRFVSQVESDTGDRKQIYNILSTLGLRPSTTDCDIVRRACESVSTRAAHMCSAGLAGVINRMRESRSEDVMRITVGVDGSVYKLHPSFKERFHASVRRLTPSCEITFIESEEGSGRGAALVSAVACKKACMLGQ
Chain of Hexokinase-4 (Homo sapiens) + Glucokinase regulatory protein (Homo sapiens) (Q14397 whole entry, looked up): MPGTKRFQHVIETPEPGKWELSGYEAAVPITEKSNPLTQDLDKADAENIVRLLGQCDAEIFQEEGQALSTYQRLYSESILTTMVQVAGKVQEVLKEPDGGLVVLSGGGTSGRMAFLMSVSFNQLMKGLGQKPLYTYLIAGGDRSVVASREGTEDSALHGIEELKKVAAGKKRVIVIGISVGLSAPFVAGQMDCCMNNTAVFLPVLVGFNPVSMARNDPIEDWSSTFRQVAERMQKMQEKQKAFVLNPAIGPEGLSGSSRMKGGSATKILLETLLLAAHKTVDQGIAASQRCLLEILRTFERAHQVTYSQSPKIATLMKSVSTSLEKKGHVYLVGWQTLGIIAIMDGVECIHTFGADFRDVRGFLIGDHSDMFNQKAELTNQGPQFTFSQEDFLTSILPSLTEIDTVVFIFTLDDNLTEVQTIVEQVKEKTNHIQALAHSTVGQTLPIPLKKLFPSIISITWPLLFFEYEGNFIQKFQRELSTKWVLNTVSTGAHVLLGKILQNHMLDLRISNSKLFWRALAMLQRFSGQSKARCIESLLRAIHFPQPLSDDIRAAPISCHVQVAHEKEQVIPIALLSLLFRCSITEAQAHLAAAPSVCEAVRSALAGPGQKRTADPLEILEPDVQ

SMILES	activity change, negative = inhibition
CN1C2CCC1CC(OC(=O)c1c[nH]c3ccccc13)C2 (stereo not given)	-12.1% (inactive)
CC(CCc1ccccc1)NCC(O)c1ccc(O)c(C(N)=O)c1 (stereo not given)	5.5% (inactive)
CCC(NC(C)C)C(O)c1ccc(O)c(O)c1 (stereo not given)	2.47% (inactive)
C[C@@H]1C(=O)NC2=Nc3cccc(Cl)c3CN21	-6.07% (inactive)
CC[C@H](C)C(=O)O[C@H]1CCC=C2C=C[C@H](C)[C@H](CC[C@@H]3C[C@@H](O)CC(=O)O3)[C@H]21	7.95% (inactive)
C1CCc2nnnn2CC1	-0.271% (inactive)
O=C(O)c1cc2cc(Cc3cccnc3)ccc2o1	-11.6% (inactive)
CC(C)C[C@H]1C(=O)N2CCC[C@H]2[C@]2(O)O[C@](NC(=O)[C@@H]3C=C4c5cccc6[nH]c(Br)c(c56)C[C@H]4N(C)C3)(C(C)C)C(=O)N12	2.26% (inactive)
COc1cc(NS(C)(=O)=O)ccc1Nc1c2ccccc2nc2ccccc12	-2.44% (inactive)
CC(C)COC(=O)OCN1C(=O)CN(CCN2CC(=O)N(COC(=O)OCC(C)C)C(=O)C2)CC1=O	3.02% (inactive)
O=C1CCC(c2ccc(-n3ccnc3)cc2)=NN1	12.3% (inactive)
CNCCC=C1c2ccccc2CCc2ccccc21	0.76% (inactive)
Nc1cc(Cl)c(NC2=NCCN2)c(Cl)c1	0.159% (inactive)
CCCn1c(=O)[nH]c(=O)c2[nH]cnc21	20.6% (inactive)
CCCC1O[C@@H]2C[C@H]3[C@@H]4CCC5=CC(=O)C=C[C@]5(C)[C@H]4[C@@H](O)C[C@]3(C)[C@]2(C(=O)CO)O1 (stereo not given in full)	-11.4% (inactive)
COc1cc2c(cc1O)CC[C@@H]1[C@@H]2CC[C@]2(C)[C@@H](O)CC[C@@H]12	0.687% (inactive)
CC1(C)CCC(NC(=O)[C@@H](N)CCC(=O)O)CC1	5.48% (inactive)
CC(=O)O[C@H]1C[C@@H]2CC[C@@H]3[C@H](CC[C@@]4(C)[C@H]3C[C@H]([N+]3(C)CCCCC3)[C@@H]4OC(C)=O)[C@@]2(C)C[C@@H]1[N+]1(C)CCCCC1	0.0528% (inactive)
COC(=O)[C@H]1[C@H]2C[C@H]3c4[nH]c5ccccc5c4CCN3C[C@H]2CC[C@@H]1O	0.0737% (inactive)
CNCCC(Oc1ccccc1C)c1ccccc1 (stereo not given)	-3.88% (inactive)
Oc1ccc(O)cc1	4.11% (inactive)
N[C@@H](Cc1cnc[nH]1)C(=O)O	-9.15% (inactive)
N[C@H](CO)C(=O)O	19.8% (inactive)
C[N+]1(CCCCC[N+]2(C)CCCC2)CCCC1	4.95% (inactive)
C[C@]12CC[C@@H]3c4ccc(O)cc4CC[C@H]3[C@@H]1CC[C@@H]2O	-7.11% (inactive)

— PubChem BioAssay (NCATS)
